In PubChem BioAssay (NCATS):
Results filed as inconclusive are left out. A call without a number means that no potency is given here. Active and inactive are the calls of the source. The call rests on the fitted dose curve; in most records, active means well fitted inhibition curve with a large enough effect; inconclusive means small, poorly fitted or top-dose-only effect; inactive means flat fitted curve, though single readings scatter.

Test system: Zika virus NS2B-NS3 protease
Assay: Primary screen GU AMC qHTS for Zika virus inhibitors (AID 1347154); further: nearly all actives have a fitted effect of over 70% in size
Conditions: Zika NS2B-NS3 unlinked protease, AMC fluorogenic substrate; series mostly up to 54.1 µM
Summary of the method: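 Unlinked Zika NS2B hydrophilic domain/NS3 protease domain noncovalent complex (25 nM final) in 10 mM Tris-HCl pH 8.0, 0.01% Tween 20, with AMC peptide substrate. Fluorescence (ex 340, em 450 nm) change over 15 min, room temperature; percent inhibition fitted to 4-parameter Hill equation.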

SMILES	Potency
C1CN2CCC1CC2	inactive
C[C@H]1C(=O)O[C@@H]2CCN3CC=C(COC(=O)[C@](C)(O)[C@]1(C)O)[C@H]23	inactive
ClCCCN1CCN(c2cccc(Cl)c2)CC1	inactive
CC[C@H](O)C(C[C@H](C)N(C)C)(c1ccccc1)c1ccccc1	inactive
CCN(CC)CCOC(=O)C(C)(c1ccccc1)c1ccccc1	inactive
COP(=S)(OC)Oc1ccc(Sc2ccc(OP(=S)(OC)OC)cc2)cc1	inactive
Cc1ncc2n1-c1ccc(Cl)cc1C(c1ccccc1F)=NC2	inactive
CCCOC(=O)Cc1ccc(OCC(=O)N(CC)CC)c(OC)c1	inactive
CCC1(c2cccc(O)c2)CCCCN(C)C1 (stereo unspecified)	inactive
CCO[C@H]1O[C@@H]2OC3(C)CC[C@H]4[C@H](C)CC[C@@H]([C@H]1C)[C@@]24OO3	inactive
CC(C)=C[C@@H]1[C@@H](C(=O)OCc2coc(Cc3ccccc3)c2)C1(C)C	inactive
NC1(c2ccccc2)CCCCC1	inactive
OC(O)C(Cl)(Cl)Cl	inactive
ClC1=C(Cl)C2(Cl)C(CBr)CC1(Cl)C2(Cl)Cl (stereo unspecified)	inactive
CN(C)C(=S)SSC(=S)N(C)C	inactive
CCC(=O)O[C@H]1CC[C@H]2[C@@H]3CCC4=CC(=O)CC[C@]4(C)[C@H]3CC[C@]12C	inactive
